NPC1 prom act: qHTS Assay for NPC1 Promoter Activators; Potency, µM (doses to about 9.22 µM), for the others: at the highest dose activation, hits mostly activators; AID 485313, 2010; 2.4% of 320,000 active; Huh7 NPC1 promoter luciferase reporter, 24 h; note: % of control where 0% means no effect; nearly all actives have a fitted effect of over 60% in size
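Huh7 cells stably carrying NPC1 promoter–luciferase, plated in Opti-MEM with 10% FBS for 2 h, were exposed to compound in DMSO for 24 h at 37 °C; luciferase reagent was added for 10 min and luminescence read.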
FLuc counter: qHTS profiling assay for firefly luciferase inhibitor/activator using purifed enzyme and Km concentrations of substrates (counterscreen for miR-21 project); Potency, µM (titrated, usually from 57.5 µM), for inactives: top-dose activity change, negative = inhibition, most hits filed as inhibitors; purified FLuc, Km substrates, luminescence inhibition; 6.9% of 360,000 active; AID 588342, 2011;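 note: plate controls were vehicle for no effect and reference inhibitor for full effect; nearly all actives have a fitted effect of over 55% in size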
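Purified P. pyralis luciferase, 10 nM final, with Km-level 10 uM D-luciferin and 10 uM ATP in 50 mM Tris acetate pH 7.5, 10 mM Mg acetate, 0.01% Tween-20, 0.05% BSA; 6-point qHTS titration about 60 µM downward; luminescence read.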
ELG1 repair inh: qHTS screen for small molecules that inhibit ELG1-dependent DNA repair in human embryonic kidney (HEK293T) cells expressing luciferase-tagged ELG1; HEK293T ELG1-luciferase reporter, luminescence, 16 h; DNA damage induced by 5-fluorouridine; Potency, µM (doses to about 46.1 µM), for inactives: at the highest dose activity change, negative = inhibition, actives largely listed as inhibitors; 2.3% of 330,000 active; AID 504467, 2011; note: % is set by controls: 0 for no effect and ±100 for the full control effect; nearly all actives have a fitted effect of over 55% in size
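Quantitative HTS, concentration-response format. 2,000 cells/well co-treated with 5-fluorouridine and compound, 16 hr in 5% CO2 at 37 °C; ONE-Glo luminescence read after 30 min.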
Rab9 promoter act: qHTS Assay for Rab9 Promoter Activators. Huh7 Rab9 promoter-luciferase reporter, luminescence, 24 h. Potency, µM (series often up to 9.22 µM), for the others: at the top dose activation, negative = inhibition, hits mostly activators. 2.8% of 320,000 active. AID 485297, 2010; note: % of control where 0% means no effect; nearly all actives have a fitted effect of over 60% in size
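Luminescence read-out: Huh7 cells stably expressing Rab9-luciferase, treated 24 h with compound at 37 °C, then lysed with luciferase reagent for 10 min at ambient before reading.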
ELG1 genotoxic: qHTS screen for small molecules that induce genotoxicity in human embryonic kidney (HEK293T) cells expressing luciferase-tagged ELG1 | HEK293T ELG1-luciferase reporter, luminescence, 16 h | Potency, µM (series often up to 46 µM), for inactives: at the top dose activity change, positive = activation, hits mostly activators | 1.3% of 330,000 active | AID 504466, 2011; note: % of control where 0% means no effect; nearly all actives have a fitted effect of over 60% in size
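16 hr compound incubation (37 °C, 5% CO2) of HEK293T cells carrying luciferase-tagged ELG1; luciferase then measured by ONE-Glo luminescence after 30 min at RT.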
SMN2 splice enh: qHTS Assay for Enhancers of SMN2 Splice Variant Expression; HEK293 SMN2-luciferase splicing reporter, luminescence, 30-36 h; Potency, µM (titrated, usually from 46.1 µM), for inactives: top-dose activity change, positive = activation, usual class: activators; 2.8% of 210,000 active; AID 1458, 2008; note: % of control where 0% means no effect; nearly all actives have a fitted effect of over 55% in size
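HEK293 cells carry an SMN2 minigene-luciferase reporter in which exon 7 inclusion puts luciferase in frame. Cells were seeded at 2000 cells/well, attached for 10-12 hours, then exposed to compounds for 30-36 hours at 37C before ONE-Glo luminescence.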
ELG1 FLuc counter: qHTS screen for small molecules that inhibit ELG1-dependent DNA repair: Hit Confirmation in Cell-Based Luciferin Assay | shares compounds with ELG1 repair inh | cell-free firefly luciferase luminescence counter-screen, ViewLux | Potency, µM (series often up to 46.1 µM), without a hit: at the highest dose activity change, negative = inhibition, hits mostly inhibitors | 3% of 350 active | AID 624247, 2012; note: % is set by controls: 0 for no effect and ±100 for the full control effect
ELG1 Luc conf: HTS assay for small molecules that inhibit ELG1-dependent DNA repair in human embryonic kidney (HEK293T) cells expressing luciferase-tagged ELG1: Hit Confirmation | 68% of 670 active | Potency, µM (top dose mostly 46.1 µM), for inactives: top-dose activity change, negative = inhibition, actives largely listed as inhibitors | HEK293T ELG1-luciferase levels, luminescence; cells co-treated with 5-fluorouridine | AID 624248, 2012 | shares compounds with ELG1 repair inh; note: % is set by controls: 0 for no effect and ±100 for the full control effect; nearly all actives have a fitted effect of over 55% in size
ELG1 MMS Luc: inhibits ELG1-dependent repair under MMS stimulation in HEK293T cells; HEK293T luciferase-tagged ELG1 level, MMS stimulated; Potency, µM (series often up to 46.1 µM), for the others: at the highest dose activity change, negative = inhibition, actives largely listed as inhibitors; 53% of 670 active; shares compounds with ELG1 repair inh; note: % is set by controls: 0 for no effect and ±100 for the full control effect; nearly all actives have a fitted effect of over 60% in size
ELG1 5FU viab: qHTS screen for small molecules that inhibit ELG1-dependent DNA repair: Hit Confirmation with 5FU Viability; shares compounds with ELG1 repair inh; cell viability with 5-FU, ELG1-dependent repair; Potency, µM (top dose mostly 46.1 µM), without a hit: at the top dose activity change, negative = viability loss, actives largely listed as cytotoxic; 670 tested, under 10 active;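 note: ELG1-luc HEK293T cells cotreated with 5-fluorouridine at 10 µM final; viability measured 16 h after compound addition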
ELG1 MMS cell: qHTS screen for small molecules that inhibit ELG1-dependent DNA repair: Hit Confirmation with MMS Viability; Cell viability with MMS, ELG1-dependent DNA repair; Potency, µM (top dose mostly 46.1 µM), for inactives: at the highest dose activity change, negative = viability loss, hits mostly cytotoxic; shares compounds with ELG1 repair inh; AID 624251, 2012; 33% of 670 active;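 note: ELG1-luc HEK293T cells co-treated with 10 µM MMS; viability read 16 h after compound addition; % is set by controls: 0 for no effect and ±100 for the full control effect; nearly all actives have a fitted effect of over 60% in size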
Cell viab unstim: qHTS screen for small molecules that inhibit ELG1-dependent DNA repair: Hit Confirmation with Unstimulated Viability Assay; shares compounds with ELG1 repair inh; cell viability counter-screen, unstimulated, luminescence; Potency, µM (titrated, usually from 45.9 µM), without a hit: top-dose activity change, negative = loss of viability, hits mostly cytotoxic; 8% of 900 active; AID 624252, 2012;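 note: compound exposure lasted 16 hours before reading; % is set by controls: 0 for no effect and ±100 for the full control effect; nearly all actives have a fitted effect of over 55% in size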
FLuc enzyme: qHTS screen for small molecules that inhibit ELG1-dependent DNA repair: Hit Confirmation in Biochemical Luciferin Assay. purified firefly luciferase, luminescence counter-screen. Potency, µM (highest dose often 57.5 µM), inactives show at the highest dose activity, negative = inhibition, usual class: inhibitors. shares compounds with ELG1 repair inh. 10% of 350 active; note: % is set by controls: 0 for no effect and ±100 for the full control effect
An asterisk follows results filed as active; u = inconclusive; x = no result given; [ ] = another dose, or the depositor's remark. Compounds with a hit are over-represented: about 9.3% of the library has one in this group of screens. Calls come from the whole dose curve; as a rule, active = well fitted curve in the direction sought with a large enough effect; inconclusive = small, poorly fitted or top-dose-only effect, or another doubt; inactive = no such curve, though single readings can be large; an effect the other way counts as inactive or inconclusive. Potency is the fitted concentration of half-maximal effect.

SMILES	NPC1 prom act	FLuc counter	ELG1 repair inh	Rab9 promoter act	ELG1 genotoxic	SMN2 splice enh	ELG1 Luc conf	ELG1 MMS Luc	ELG1 5FU viab	ELG1 MMS cell	Cell viab unstim	others
CC1=C(C(=O)OC(C)C)C(c2ccccc2)NC(=O)N1C (stereo unspecified)	3%	-2%	-2%	-7%	-1%	x	x	x	x	x	x
Cc1ccc(-n2ncc3c(NCCCc4ccccc4)ncnc32)cc1C	x	-10%	x	x	x	x	x	x	x	x	x
Cc1cccc(CN2CCc3c(OCC(=O)N4CCCc5ccccc54)cccc3C2=O)c1	-1%	1%	u	2%	-15%	-96%	x	x	x	x	x
O=C1CCN(Cc2ccccc2)C=C1c1ccc2ccccc2c1	x	x	u	x	u	x	x	x	x	x	-2%
COc1cccc(C(=O)N/N=c2\sc3ccccc3n2C)c1	1%	u	u	-4%	3%	18%	x	x	x	x	x
CC(C)NC(=O)Nc1cccc2c1O[C@H](CN(C)C(=O)Nc1ccc(C(F)(F)F)cc1)[C@@H](C)CN([C@H](C)CO)C2=O	x	x	1.3µM*	x	-1%	x	2.2µM*	15%	u	4%	-2%
COc1cccc(/C=C/c2cnc3ccccc3n2)c1OC	x	x	x	x	x	x	x	x	x	x	-16%	ELG1 FLuc counter=-23%;FLuc enzyme=0.33µM*
N#Cc1ccsc1NC(=O)CSc1nncs1	x	x	u	x	u	x	x	x	x	x	-16%
Cc1cccc2cc(CN(CCN3CCOCC3)C(=O)Nc3ccccc3F)c(=O)[nH]c12	4%	-6%	3.3µM*	0%	-2%	-7%	4µM*	30%	u	4%	-12%
Cc1cccc(N2CCN(C(=O)c3ccc4ccccc4c3)CC2C)c1 (stereo unspecified)	x	x	u	x	-6%	x	x	x	x	x	x
O=S(=O)(c1ccc2c(c1)OCCO2)N1CCN(c2ncnc3sccc23)CC1	-35%	3%	4.6µM*	-34%	-5%	-85%	13µM*	2µM*	u	1.8µM*	u
COc1ccc2sc3c(=O)[nH]c4ccccc4c3c2c1	-5%	-8%	0.82µM*	-20%	-4%	-30%	2µM*	1.6µM*	8%	9%	4%	ELG1 FLuc counter=-6%;FLuc enzyme=1%
CCc1ccc(NC(=O)Cn2c(=O)c(-c3ccccc3NC(C)=O)nc3ccccc32)cc1	x	-6%	x	x	x	x	x	x	x	x	x
CCOc1ccccc1N/C(=C(/C(Cl)=C(Cl)Cl)[N+](=O)[O-])n1cncn1	3%	1%	4%	9%	3%	3%	x	x	x	x	x
O=C1CCCN1CCCNC(=S)Nc1ccccc1	0%	0%	21%	-5%	-2%	x	x	x	x	x	x
CCOC(=O)N1CCN(C(=O)CSCC(=O)Nc2nc(-c3ccccc3)cs2)CC1	0%	-15%	u	28%	4%	10%	x	x	x	x	-14%	ELG1 FLuc counter=49%;FLuc enzyme=-7%
O=C(C1CCCC1)N1CCC(CC2CC(c3cccc(Br)c3)=NO2)(C(=O)NCC2CCCCC2)CC1 (stereo unspecified)	-7%	-1%	4.1µM*	-5%	-14%	x	16µM*	u	2%	-19%	u
COc1c2c(cc3oc(=O)ccc13)OC(C)(C)C=C2	18%	u	u	22%	13%	x	x	x	x	x	x
CCc1cc2c(NCCC(=O)O)nc(C)nc2s1	-3%	0%	-1%	0%	-4%	9%	x	x	x	x	x
Cc1cc(N2C(=O)C(O)=C(C(=O)c3cccs3)C2c2cccc(Br)c2)no1 (stereo unspecified)	2%	-11%	-10%	-10%	-5%	x	x	x	x	x	x
CCCc1c(C(=O)OCC)nnc2c(-c3ccccc3)c(C)nn12	x	-3%	x	x	x	4%	x	x	x	x	x
CN(C)c1ccc(C=Nc2cncc3ccccc23)cc1	x	x	x	x	x	x	x	x	x	x	-5%	ELG1 FLuc counter=50%;FLuc enzyme=0.29µM*
CCN(CC)C(=O)c1sc(NC(=O)c2cccnc2)c(C(=O)OC)c1C	-3%	0%	2.6µM*	-3%	1%	-7%	3.1µM*	-10%	u	9%	u
COc1cc(NC(=S)Nc2cccnc2)cc(OC)c1OC	6%	-2%	6%	0%	1%	-6%	x	x	x	x	x

High-throughput results deposited in PubChem by National Center for Advancing Translational Sciences (NCATS).
